Screens (PubChem BioAssay)
MEP2-GFP yeast: yeast TOR pathway MEP2-GFP modulation; S. cerevisiae MEP2-GFP strain, flow cytometry GFP, 3 h; 100% = DMSO control level; GFP response vs DMSO, % at 10 µM; 330,000 compounds, 0.51% hits; AID 2016;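 active means GFP response versus DMSO above a set limit, roughly screen mean plus 3 SD, cut at about 180% in these data; inconclusive means fewer than 70 cells counted for a yeast strain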;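 further: median GFP fluorescence of the barcode-gated MEP2-GFP cells per well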
RPL19A-GFP yeast: modulators of TOR pathway RPL19A-GFP in S. cerevisiae. AID 2025. S. cerevisiae RPL19A-GFP strain, flow cytometry, 3 h; hits give low values. percent response vs DMSO, % at 10 µM. 330,000 compounds, 0.3% hits;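 active means percent response vs DMSO below 50%; inconclusive means fewer than 70 events counted for the yeast strain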;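 further: median channel GFP fluorescence of the barcoded RPL19A-GFP strain; ratio of sample median GFP to plate DMSO average so 100% = DMSO; lower means less RPL19A-GFP as with rapamycin TOR inhibition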
AGP1 TOR yeast: yeast TOR pathway AGP1-GFP modulation; S. cerevisiae AGP1-GFP multiplex flow cytometry, 3 h; GFP as percent of DMSO wells; 320,000 compounds, 0.02% hits; GFP response vs DMSO, % at 10 µM; AID 2066;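 active means GFP response relative to DMSO above a set limit, near screen average plus 3 SD, cut at about 150% in these data; inconclusive means fewer than 70 cells counted for the yeast strain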;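 further: median GFP channel fluorescence of the gated AGP1 strain per well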
LAP4-GFP MLPCN: modulators of TOR pathway LAP4-GFP in S. cerevisiae; S. cerevisiae LAP4-GFP multiplex, flow cytometry GFP, 3 h; median GFP as percent of DMSO wells; GFP response vs DMSO, % at 10 µM; 320,000 compounds, 0.34% hits;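 active means GFP response vs DMSO above a set limit, about the screen mean plus 3 SD, cut at about 150% in these data; inconclusive means under 70 cell events counted for the yeast strain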
Efflux pump mplx: antifungal efflux pump inhibition, Nile Red retention | S. cerevisiae Candida pump triplex | inhibition, % at 10 µM | 330,000 compounds, 0.44% hits;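 active means plate passing quality check with inhibition over a set limit, or well fluorescence over plate mean plus 4 SD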;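 further: Nile Red retained in pooled yeast measured as flow cytometry median fluorescence; 0% = buffer negative control and 100% = Enniatin B positive control; higher means more Nile Red kept so more efflux inhibition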
CIT2-GFP yeast: yeast TOR pathway CIT2-GFP modulation; S. cerevisiae CIT2-GFP strain, flow cytometry, 3 h; 100 means same as DMSO wells; GFP response vs DMSO, % at 10 µM; 320,000 compounds, 0.065% hits; AID 2029;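 active means GFP response relative to DMSO above a set limit, near the screen mean plus 3 SD, cut at about 150% in these data; inconclusive means Fewer than 70 cells measured for a yeast strain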;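 further: ratio of well median GFP fluorescence to mean of DMSO wells on the plate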
* marks the source's active call; other numbers are inactive results; ? = inconclusive; . = no result given; [ ] = remark or other dose. This is a sample that favours compounds with a hit; in the whole collection about 1.3% have one here.

SMILES | MEP2-GFP yeast | RPL19A-GFP yeast | AGP1 TOR yeast | LAP4-GFP MLPCN | Efflux pump mplx | CIT2-GFP yeast
CSc1nc2ccc(S(=O)(=O)N3CCCC3)cc2s1 | 98 | 93 | 102 | 177* | 1 | 73
Fc1cccc(/C=N/Nc2cc(N3CCOCC3)ncn2)c1 | 117 | 101 | 97 | 96 | 0 | 112
COc1ccc(S(=O)(=O)n2[nH]c(=O)c(CCO)c2C)cc1 | 114 | 95 | 108 | 106 | 0 | 137
C=CCc1cc(C)ccc1OCCOCCn1ccnc1 | 104 | 102 | 103 | 98 | 0 | 100
CCSC1=N/C(=C\C=C2/Oc3ccccc3N2CC)C(=O)S1 | 112 | 110 | 97 | 104 | 0 | 108
ClC1(Cl)CC1CSc1nnc(-c2ccncc2)o1 (stereo not given) | 108 | 102 | 97 | 85 | 0 | 113
c1ccc(-c2nc(N3CCN(c4ccccc4)CC3)nc(-n3ccnc3)n2)cc1 | 243*[may fluoresce violet] | 59 | 20 | 127 | 0 | ?
CC1=NN2C(=N)/C(=C\c3cc(C)n(-c4ccc(C)cc4)c3C)C(=O)N=C2S1 | 105 | 98 | 108 | 115 | 0 | 102
Cc1ccc(S(=O)(=O)N2CCCCC2)cc1NC(=O)COC(=O)c1cccn1C | 105 | 106 | 97 | 100 | 0 | 100
O=C(C1COc2ccccc2O1)N1CCCC1 (stereo not given) | 94 | 96 | 108 | 91 | 0 | 84
O=[N+]([O-])c1ccc(O)c(NC(=S)Nc2ccccc2)c1 | 313*[may fluoresce violet] | 90 | 22 | 78 | 0 | ?
c1ccc(-c2nnnn2-c2ccccc2)cc1 | 107 | 105 | 101 | 91 | 0 | 104
CCN(CC)c1ccc2cc(C(C)=O)c(=O)oc2c1 | 311*[may fluoresce violet] | 19*[may fluoresce violet] | . | 106 | 0 | ?
CCCc1nnc(SCC(=O)N2CCCCC2)n1CC1CCCO1 (stereo not given) | 200*[may fluoresce violet] | 65 | 31 | 96 | 0 | ?
NC(=O)c1cccc(NC(=O)CCCCC(=O)Nc2cccc(C(N)=O)c2)c1 | 645*[may fluoresce violet] | 23*[may fluoresce violet] | ? | 77 | 0 | ?
Cc1ccc(C(=O)N/N=C\c2ccc([N+](=O)[O-])s2)cn1 | 311*[may fluoresce violet] | 49*[may fluoresce violet] | 21 | 75 | 0 | ?
Cn1c(N2CCCC2)nc2c1c(=O)[nH]c(=O)n2C | 96 | 99 | 97 | 82 | 0 | 107
COc1ccccc1CNC(=O)CN(C)S(=O)(=O)c1ccc(Br)s1 | ? | 21*[may fluoresce violet] | ? | ? | 1 | ?
O=C(N/N=C/c1c(Cl)[nH]c2ccccc12)c1ccc2c(c1)OCCO2 | 101 | 94 | 103 | 106 | 0 | 94
COc1cccc2sc(N(CCN(C)C)C(=O)/C=C/c3cccs3)nc12 | 193*[may fluoresce violet] | 52 | ? | 91 | 0 | ?
CC(C)N(CCNC(=O)c1ccc(CS(=O)(=O)c2c(Cl)cccc2Cl)o1)Cc1ccccc1 | 103 | 103 | 107 | 102 | 0 | 105
CCN(CC)c1ccc(/C=C/C(=O)C2C(=O)C=C(C)OC2=O)cc1 (stereo not given) | 462*[may fluoresce violet] | 138 | 68 | 429*[may fluoresce violet] | 7.6* | ?
C/C(=N/OC(=O)c1ccc(F)cc1)c1ccc(C)cc1 | 327*[may fluoresce violet] | 53 | 29 | 100 | 0 | ?
Cc1onc(-c2ccccc2)c1C(=O)N1CCC(C)CC1 | 221* | 83 | 134 | 160* | 0 | 122
O=C(N/N=C/c1ccc(O)cc1)NC12CC3CC(CC(C3)C1)C2 | 351*[may fluoresce violet] | 39*[may fluoresce violet] | ? | 61 | 0 | ?
SMILES | MEP2-GFP yeast | RPL19A-GFP yeast | AGP1 TOR yeast | LAP4-GFP MLPCN | Efflux pump mplx | CIT2-GFP yeast
Cc1ccc(-c2nnc(Nc3ccc(CC(N)=O)cc3)c3ccccc23)cc1S(N)(=O)=O | 99 | 105 | 103 | 91 | 1.7* | 100
Cc1ccc(S(=O)(=O)NC2(C(F)(F)F)NC(=O)N(Cc3ccccc3)C2=O)cc1 (stereo not given) | 103 | 101 | 97 | 95 | 0 | 99
C/C(=N\O)c1ncc(C(F)(F)F)cc1Cl | 95 | 96 | 88 | 93 | 0 | 92
N#Cc1cc(C(=O)c2ccccc2O)cn(-c2nccs2)c1=O | 99 | 93 | 92 | 106 | 0 | 79
CC(=O)Nc1ccc(S(=O)(=O)N2CCN(C)CC2)cc1 | 210*[may fluoresce violet] | 58 | 15 | 86 | 0 | ?
CCc1ccccc1NC(=O)C(C#N)Cc1cccnc1 (stereo not given) | 209*[may fluoresce violet] | 61 | ? | 93 | 0 | ?
COc1ccc(C(=O)Nc2c(O)ccc3ccccc23)cc1OC | 489*[may fluoresce violet] | 43*[may fluoresce violet] | ? | 105 | 0 | ?
O=C(C1CCC1)N1CCc2cc(S(=O)(=O)NCC3COc4ccccc4O3)ccc21 (stereo not given) | 100 | 96 | 98 | 100 | 0 | 92
CC(NC(=O)C1CCC(CNS(=O)(=O)c2ccccc2)CC1)c1ccccc1 (stereo not given) | 311* | 68 | 124 | 132 | 0 | 122
O=C(NCc1n[nH]c(=S)n1-c1cccc(C(F)(F)F)c1)c1ccc(S(=O)(=O)N2CCCCC2)cc1 | 221*[may fluoresce violet] | 26*[may fluoresce violet] | ? | 59 | 0 | ?
CCOC(=O)c1cc2ccc(OC(=O)c3ccco3)cc2oc1=O | 198*[may fluoresce violet] | 50*[may fluoresce violet] | ? | 104 | 0 | ?
CCOc1ccc(C(=O)NCC(=O)OCC(=O)Nc2nnc(-c3ccccc3)o2)cc1 | 101 | 93 | 100 | 100 | 0 | 88
Cn1c(=O)[nH]c(=O)c2c1nc(N1CCCCC1)n2CCOc1ccccc1 | 218* | . | 26 | 90 | 0 | 118
O=C(CSc1nncs1)Nc1cc(-c2ccccc2)nn1-c1ccccc1 | 107 | 105 | 104 | 102 | 0 | 100
COc1ccc(S(=O)(=O)N(CC(=O)N2CCOCC2)c2ccc(F)cc2)cc1OC | 221*[may fluoresce red and violet] | ? | ? | 80 | 0 | ?
CC(C)Oc1ccccc1C1Nc2ccccc2C(=O)N1c1ccc2c(c1)OCCO2 (stereo not given) | 210*[may fluoresce violet] | 52 | . | 80 | 0 | ?
CCNS(=O)(=O)c1ccc(CCC(=O)N2CCN(Cc3ccccc3)CC2)cc1 | 102 | 101 | 97 | 95 | 0 | 105
